# Source: PubChem BioAssay AID1508622 (National Center for Advancing Translational Sciences (NCATS), 2021)
# The source made the active and inactive calls. Where a call stands in place of a potency, no number is given. Calls come from the whole dose curve; as a rule, active = well fitted activation curve with a large enough effect; inconclusive = small, poorly fitted or top-dose-only effect; inactive = no such curve, though single readings can be large or run the other way.
# Assay: Confirmatory qHTS for Identification of Small Molecule Activators of Huntingtin-Antisense Promoter Activity
# Conditions: HEK293 HTT-AS promoter firefly luciferase reporter, 24 h; series mostly up to 57.5 µM
# Procedure, shortened: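 2,500 luciferase reporter HEK293 cells/well; 24 h culture; cpds up to 57.5 uM final, PTC124 50 uM ctrl; 24 h, 37C; Dual-Glo FLuc reagent, 10 min RT; lum. Norm.: vehicle 0%, zero RLU -100%.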
# Potency is the fitted concentration of half-maximal effect.
row,Structure (SMILES),Potency
1,COc1ccc(C2C=C(c3ccc(Br)cc3)Nc3nnnn32)c(OC)c1 (configuration not stated),inactive
2,O=C(CSc1nccn1Cc1ccc(F)cc1)Nc1nc2ccccc2s1,inactive
3,COc1ccc(NC(=O)CN2C(=O)C(C)(C)c3ccccc32)cc1Cl,inactive
4,CSc1ccc(CCNC(=O)C2CCCN(S(=O)(=O)N(C)c3ccc(F)cc3)C2)cc1 (configuration not stated),inactive
5,CCOc1ccccc1C(=O)Nc1ccc2nc3c(c(Nc4ccc(OC)c(OC)c4)c2c1)CCCC3,inactive
6,CC1Cc2cc(S(=O)(=O)NCc3ccccc3)ccc2N1C(=O)C1CCC1 (configuration not stated),inactive
7,Cc1cccc(C)c1NC(=O)c1ccc2nc(CCc3ccccc3)oc2c1,inactive
8,COc1ccccc1C(=O)NCCSc1c(C)[nH]c2ccccc12,inactive
9,CCOc1ccc(S(=O)(=O)NCCc2csc(-c3ccc(Cl)cc3)n2)cc1,inactive
10,CCc1ccc(CNC(=O)c2ccc3nc(SCc4ccc(F)cc4)n(C)c3c2)cc1,inactive
11,CCc1ccc(CNC(=O)c2cc3cc(S(=O)(=O)N4CCCCC4)ccc3n2C)cc1,inactive
12,Cc1ccc(CN2CCCn3nc(C(=O)NCc4ccc(OC(C)C)cc4)cc3C2=O)cc1,inactive
13,CCc1cccc(-n2nnc(S(=O)(=O)c3ccc(OC)cc3)c2C)c1,inactive
14,CCc1ccc(-n2nc(C)c3c(C(=O)Nc4cccc(C(F)(F)F)c4)cc(C)nc32)cc1,inactive
15,COc1ccc(NC(=O)Cn2nc(-c3ccncc3)ccc2=O)cc1Cl,inactive
16,Cc1ccc(S(=O)(=O)Nc2cccc(-c3ccc(N4CCCCC4)nn3)c2)s1,1.51 µM (active)
17,O=C(NCCn1cc(SCc2ccccc2)c2ccccc21)c1cccs1,inactive
